Screens: PubChem, several laboratories
Rows were chosen to be rich in hits. Some 4.7% of all compounds tested hit in one or more screens of this group.
tim10-1 inh – growth inhibitors of tim10-1 mutant yeast, primary screen, luminescence, uHTS | S. cerevisiae tim10-1 ts strain growth, BacTiter-Glo, 24 h | 2.2% of 330,000 active | inhibition, % at 20 µM | AID 463190, 2010;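 active = inhibition of at least 40%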;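 note: mutant grown at 25 °C; 0% = DMSO wells with yeast and 100% = wells holding no yeast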
PfHsp90 yeast 2 – growth inhibition of PfHsp90-expressing yeast, primary screen, antimalarial PfHsp90 inhibitor project, S. cerevisiae, BacTiter-Glo luminescence, single point, set 2; BacTiter-Glo ATP, 48 h; yeast lacking PDR1 and PDR3 efflux regulators; inhibition, % at 9.4 µM; 0.32% of 310,000 active; AID 504621, 2011;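 active = every replicate shows inhibition above about 80%, whatever the replicate mean, limit read from the data; inconclusive = mean inhibition reaches the set limit but some replicate falls short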;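 note: 0% = DMSO neutral controls and 100% = 20 µM radicicol positive controls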
tim23-1 inh – growth inhibitors of tim23-1 mutant yeast, primary screen, luminescence, uHTS | S. cerevisiae tim23-1 growth, BacTiter-Glo luminescence, 24 h | inhibition, % at 20 µM | 1.3% of 330,000 active | AID 463212, 2010;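 active = growth inhibition of the mutant yeast at or above 50%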;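 note: temperature-sensitive mutant grown at 25 °C; plate controls were DMSO-treated mutant yeast for no effect and medium wells lacking yeast for full effect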
TIM10 inh – growth inhibitors of isogenic TIM10 control yeast, primary screen, counter-screen for tim10-1 yeast inhibitor project, luminescence, uHTS; S. cerevisiae TIM10 strain growth, BacTiter-Glo luminescence, 24 h; inhibition, % at 10 µM; 1.4% of 330,000 active; AID 463195, 2010;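 active = inhibition of 40% or more at the single tested concentration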;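 note: wild-type TIM10 isogenic control strain grown at permissive 25 °C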
EBI2 block – EBI2 receptor antagonists, beta-arrestin recruitment, primary screen, cell-based, luminescence, 7a,25-OHC stimulation, uHTS | G-protein coupled receptor 183 (Homo sapiens), P32249 | 7a,25-OHC stimulated | inhibition, % at 5 µM | 0.81% of 360,000 active | AID 651636, 2012; in the data active = inhibition above about 38%;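 note: enzyme fragment complementation signal reports receptor beta-arrestin coupling in cells; 0% = agonist plus DMSO wells and 100% = wells without agonist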
Target sequence (P32249 whole entry, looked up, the tested form may be a part): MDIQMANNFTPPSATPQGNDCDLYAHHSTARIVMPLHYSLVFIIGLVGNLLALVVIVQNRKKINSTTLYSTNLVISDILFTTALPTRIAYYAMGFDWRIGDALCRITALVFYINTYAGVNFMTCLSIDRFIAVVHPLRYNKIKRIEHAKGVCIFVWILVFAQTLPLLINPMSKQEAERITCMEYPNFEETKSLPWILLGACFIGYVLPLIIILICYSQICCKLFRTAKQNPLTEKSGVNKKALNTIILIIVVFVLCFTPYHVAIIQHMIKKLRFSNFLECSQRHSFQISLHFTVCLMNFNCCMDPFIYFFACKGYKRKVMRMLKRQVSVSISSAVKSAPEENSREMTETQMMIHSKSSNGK
SKKanGAS inh – S. pyogenes SKKanGAS growth inhibitors in kanamycin, primary screen, streptokinase expression inhibitor project, SKKanGAS strain, BacTiter-Glo luminescence | 6 h | inhibition, % at 7.5 µM | 1.3% of 300,000 active | AID 1662, 2009;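 active = mean replicate score, as percent of positive control median, at least 50; inconclusive = mean below 50 but one replicate at or above 50; inactive = mean and every replicate below 50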;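 note: strain carries kanamycin resistance gene driven by streptokinase promoter and grows in 40 µg/ml kanamycin; loss of luminescence reflects streptokinase promoter inhibition or plain growth inhibition; 0% = median of DMSO wells and 100% = positive control at its reference dose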
EBI2 antag conf – EBI2 antagonist hit retest, beta-arrestin, confirmation, cell-based, single concentration, luminescence, 7a,25-OHC stimulation; shares compounds with EBI2 block; 7a,25-OHC antagonism; inhibition, % at 5 µM; 29% of 2,400 active; AID 651997, 2013;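 active = inhibition of at least 50%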
EBI2 ag – EBI2 agonist activity of antagonist hits, confirmation, counter-screen for EBI2 antagonist project, cell-based, single concentration, agonist mode, luminescence. 2,400 tested, under 10 active. shares compounds with EBI2 block. EBI2-expressing cells, 60 min; 0% vehicle, 100% 7α,25-dihydroxycholesterol control. activation, % at 5 µM;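 active = activation of at least 50%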
bGal counter – E. coli beta-galactosidase enzyme inhibition, confirmation, counter-screen for EBI2 antagonist project, biochemical, luminescence, single concentration; shares compounds with EBI2 block; purified beta-galactosidase, luminescent Galacton Star, 15 min; inhibition, % at 5 µM; 1% of 2,400 active;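 active = replicate-average signal at least 3 plate SD below neutral wells, shown as high inhibition, flagging enzyme-inhibiting false positives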;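 note: 0% = DMSO wells with enzyme and 100% = wells lacking enzyme; higher means stronger loss of beta-gal luminescence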
* hit, by the source's call.

C=CCc1cccc(CNc2nc3ccccc3n2CCN2CCOCC2)c1O was read as tim10-1 inh 22, tim23-1 inh 12, TIM10 inh 30, EBI2 block 83*, SKKanGAS inh -6, EBI2 antag conf 84*, EBI2 ag -1 and bGal counter 7.
For CCOc1ccc(/C=N/NC(=S)NC2CC3CCC2C3)cc1 (stereo not drawn) the results were tim10-1 inh 32, PfHsp90 yeast 2 0, tim23-1 inh 19, TIM10 inh 15, EBI2 block 26 and SKKanGAS inh 20.
For COc1ccc(N2CCN(C(=O)c3cc(=O)c4cc(C)cc(C)c4o3)CC2)cc1 the results were tim10-1 inh 32, PfHsp90 yeast 2 -18, tim23-1 inh 34, TIM10 inh 26, EBI2 block 80*, SKKanGAS inh 9, EBI2 antag conf 84*, EBI2 ag -2 and bGal counter -16.
O=C(/C=C/c1ccc(Cl)c(Cl)c1)N1CCOCC1 was read as tim10-1 inh 6, PfHsp90 yeast 2 11, tim23-1 inh 6, TIM10 inh -17, EBI2 block 57*, SKKanGAS inh 3, EBI2 antag conf 55*, EBI2 ag -1 and bGal counter -20.
CN(C)c1nc(NNC(=O)c2ccccc2)nc(N(C)C)n1 was read as PfHsp90 yeast 2 -4 and EBI2 block -5.
`CCOc1ccc(S(=O)(=O)n2nnc3ccccc32)cc1C` gave tim10-1 inh -8, tim23-1 inh -10, TIM10 inh 0 and SKKanGAS inh 1.
CN1CCN(C(=O)/C=C/c2ccccc2)CC1 was read as tim10-1 inh -1, PfHsp90 yeast 2 -5, tim23-1 inh -5, TIM10 inh -7, EBI2 block 45*, SKKanGAS inh -2, EBI2 antag conf 10, EBI2 ag -1 and bGal counter -6.
Screening CSC(=Nc1ccccc1)C(C#N)c1nc2ccccc2[nH]1 (stereo not drawn) returned tim10-1 inh 10, PfHsp90 yeast 2 -19, tim23-1 inh 28, TIM10 inh 17, EBI2 block 57*, SKKanGAS inh 0, EBI2 antag conf 47, EBI2 ag -2 and bGal counter -11.
Screening CC(Oc1ccc(F)cc1)C(=O)Nc1ccc2ccccc2c1 (stereo not drawn) returned tim10-1 inh 22, PfHsp90 yeast 2 -8, tim23-1 inh -2, TIM10 inh 15, EBI2 block 50*, SKKanGAS inh -7, EBI2 antag conf 30, EBI2 ag 1 and bGal counter -6.
CCOc1ccc(NC(=S)NC(=O)C2CCCC2)cc1 was read as tim10-1 inh 33, PfHsp90 yeast 2 34, tim23-1 inh 49, TIM10 inh 1, EBI2 block 9 and SKKanGAS inh 20.
`CC(Oc1ccccc1)C(=O)Nc1nc(-c2ccccn2)cs1` (stereo not drawn) gave tim10-1 inh 23, tim23-1 inh 35, TIM10 inh 18 and EBI2 block -7.
`CCCn1c(=O)c(C(=O)N/N=C/c2ccccc2F)c(O)c2ccccc21` gave tim10-1 inh 12, tim23-1 inh -18, TIM10 inh 20, EBI2 block 0 and SKKanGAS inh 15.
COc1cc(CN2CCN(C(=O)c3ccc(-c4ccccc4)cc3)CC2)cc(OC)c1OC was read as tim10-1 inh 20, PfHsp90 yeast 2 0, tim23-1 inh 30, TIM10 inh 16, EBI2 block 48*, SKKanGAS inh 0, EBI2 antag conf 32, EBI2 ag 0 and bGal counter 8.
CCOc1ccc(NC(=O)COC(=O)CC2CCCCC2)cc1 was read as tim10-1 inh -21, PfHsp90 yeast 2 -14, tim23-1 inh 31, TIM10 inh 15 and EBI2 block -5.
For COC(=O)c1c(NC(=O)Cc2ccccc2)sc(C)c1C the results were tim10-1 inh -6, PfHsp90 yeast 2 5, tim23-1 inh 20, TIM10 inh 7, EBI2 block -5 and SKKanGAS inh 24.
For NCCS the results were tim10-1 inh 6, PfHsp90 yeast 2 16, tim23-1 inh -4, TIM10 inh 15, EBI2 block -3 and SKKanGAS inh -4.
`CC1CC(C)CN(c2ccc([N+](=O)[O-])cc2-c2nn[nH]n2)C1` (stereo not drawn) gave tim10-1 inh -1, PfHsp90 yeast 2 9, tim23-1 inh 6, TIM10 inh -5, EBI2 block 74*, SKKanGAS inh 10, EBI2 antag conf 51*, EBI2 ag 0 and bGal counter 15.
`COCCNC(=O)C1(C)CCCN(C(=O)Cc2ccc3ccccc3c2)C1` (stereo not drawn) gave EBI2 block -5.
`CCCOc1ccc(Cc2nn3c(=O)/c(=C/c4ccco4)sc3nc2=O)cc1` gave tim10-1 inh 20, PfHsp90 yeast 2 -40, tim23-1 inh 24, TIM10 inh 20, EBI2 block 7 and SKKanGAS inh -2.
COc1cccc(CN2CCN(C(=O)c3ccc(-c4ccccc4)cc3)CC2)c1 was read as tim10-1 inh 38, PfHsp90 yeast 2 10, tim23-1 inh 15, TIM10 inh 14, EBI2 block 78*, SKKanGAS inh -5, EBI2 antag conf 45, EBI2 ag 1 and bGal counter 9.
